# KDM5B inhibitor – KDM5B demethylase inhibition. Q9UGL1. KDM5B demethylase, FDH-coupled NADH fluorescence (FDH is formaldehyde dehydrogenase). Potency, µM (series often up to 57.7 µM), most hits filed as inhibitors. actives 2.6% (n = 220,000). AID 1347165; active = well fitted inhibition curve with a large enough effect; also: 0% is about no effect; nearly all actives have a fitted effect of over 70% in size
#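 Measured: NADH fluorescence change, 30 min, RT. System: KDM5BΔAP 200 nM final, H3K4me3 peptide, α-KG, Fe(II), ascorbate, NAD⁺ plus FDH, pH 7.5 HEPES. Compounds: titrated, 10 min pre-incubation with enzyme.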
# * hit, by the source's call; i = inactive. This is one part of a sample in which hits are shown more often than they occur. Potency is read from the fitted curve at half-maximal effect.
SMILES,KDM5B inhibitor
CCS(=O)(=O)N1CCc2cc(C(=O)COc3ccc(C(=O)c4ccc(F)cc4)cc3)ccc21,i
CCc1noc(-c2nc(-c3ccccc3C)no2)n1,i
N#Cc1cccc(NC(=O)N[C@H]2CO[C@H]3[C@@H]2OC[C@@H]3n2nnnc2Oc2ccc(-n3cncn3)cc2)c1,i
COc1cccc(NC(=O)Cn2c(C)ccc(NC(=O)Nc3ccc(C)cc3)c2=O)c1,28.2µM*
Cc1cc(C)n(CC(=O)N[C@@H]2CN(c3ncccn3)C[C@H]2CN(C)C)n1,28.2µM*
O=C(O)C(c1c[nH]c2ccc(CO)cc12)N1CCN(CCNc2cc(=O)oc3ccccc23)CC1 (centres undefined),i
COc1ccc(-c2noc(-c3cccn3CC(=O)NCc3ccc(OC)c(OC)c3)n2)cc1F,i
CN1C(=O)c2cccn2CC1CNC(=O)c1cc(CN2CCOCC2)on1 (centres undefined),i
O=C(NC1CCOC2(CCOCC2)C1)c1cnc2c(O)cccn2c1=O (centres undefined),31.6µM*
Cc1cccc(OCC(=O)N2C[C@@H](CO)[C@H](c3ccncc3)C2)c1,i
Cc1cn2nc(C(=O)NCc3ccccc3C)cc2c(N(C)Cc2ccccc2)n1,14.1µM*
O=C(Nc1ccccc1)N[C@H]1CO[C@H]2[C@@H]1OC[C@H]2OC(=O)Nc1ccccc1,i
COc1cc2ncnc(NCc3ccc4c(c3)OCO4)c2cc1OC,i
Cc1ccc(NC(NC(=O)c2ccco2)C(=O)c2ccc(C)cc2)cc1 (centres undefined),i
COc1ccccc1NC(=O)CSc1nc2c(=O)[nH]cnc2n1-c1ccc(C)cc1,i
O=C1NC2(CCN(C(=O)c3ccccc3)CC2)Oc2ccccc21,i
COc1ccccc1CNC(=O)Cc1csc2nc(-c3ccc(F)cc3)cn12,i
Cc1ccc(C2=NC3(CCN(C(=O)COc4ccccc4)CC3)ON2)cc1,i
CCC(=O)N1CCc2c(C(=O)NCc3ccncc3)cccc21,i
Cc1ccc(C)c(NC(=O)CN(C)C(=O)COc2cccc(F)c2)c1,i
COc1ccc(C(=O)N[C@@H]2CCC[C@@H]2C(=O)N2CCN(c3cccc(Cl)c3)CC2)cn1,i
CCC(C(=O)Nc1c(C)cc(C)cc1C)n1c2ccccc2c2nc(=O)cc(C)n21 (centres undefined),i
O=C(CN1CCN(Cc2ccccc2)CC1)Nc1ccc(Cl)cc1,i
CS(=O)(=O)N1CCc2cc(C(=O)NCCc3ccccc3)ccc21,i
Cc1ccc(NC(=O)C2CCCC2)cc1,i
SMILES,KDM5B inhibitor
O=C(Cc1ccncc1)N1CC(F)(F)C[C@H]1c1nc(C2CC2)no1,i
CCOc1ccc(CN(C)CC(=O)Nc2ccc(F)c(Cl)c2)cc1,i
CCN(CC)S(=O)(=O)c1cc(NC(=O)C2CCCN(C(=O)c3ccc(Cl)cc3)C2)ccc1C (centres undefined),i
CC(C)c1ccc(CC(=O)N2CCCc3ncc(C(=O)N4CCCC[C@@H]4Cc4ccccc4)cc32)cc1,i
O=C1NCCCCCCN(C(=O)c2cc3ccccc3[nH]2)[C@H]2CCC[C@@H]12,i
Cc1cc(-c2cc3c(cn2)CN(Cc2ccccc2F)CCN3)ccn1,35.5µM*
COc1ccc(CCNC(=O)Cn2nnc(-c3cccc(C(F)(F)F)c3)n2)cc1OC,i
O=C(Nc1ccc(F)cc1)c1ccn2cncc2c1,35.5µM*
O=C(NC1CCc2nnc(C3CC3)n2CC1)c1cccs1 (centres undefined),i
CCCc1noc(-c2ccn3c(CNC(=O)c4ccccc4OC)nnc3c2)n1,3.16µM*
COc1ccccc1-c1nc(-c2c(C)noc2C)cc2cc(CN(C)C)oc12,35.5µM*
CC(=O)c1cccc(NC(=O)CCSC2CCc3ccccc3NC2=O)c1 (centres undefined),i
CN(C)C[C@@H]1CN(Cc2ccccc2)C[C@H]1NC(=O)c1cccn1C,i
CCC(=O)N1CCN(c2ccc(NC(=O)c3c(OC)cccc3OC)cc2)CC1,i
COc1ccc(-c2c(C)oc3cc(OC)ccc23)cc1,i
CN1C(=O)Cc2cc(C(=O)NCc3cccnc3)ccc21,i
CCOC(=O)c1cnc(SCc2nc(-c3cccc(Cl)c3)oc2C)nc1N,i
Cc1ccccc1CN1CCC(n2nccc2NC(=O)c2cccnc2)CC1,i
CC(Sc1nnc(-c2ccco2)o1)C(=O)Nc1ccc2c(c1)OCO2 (centres undefined),i
CCCCn1cnc2c1c(=O)n(CC(=O)Nc1cccc(Cl)c1)c(=O)n2CC(C)C,i
CC1CCC(N2CCC(=O)CC2)CC1 (centres undefined),i
COc1ccc(-c2ccc3c(n2)c(=O)ncn3Cc2ccccc2)cn1,i
COc1cccc2cc(S(=O)(=O)c3cc(F)cc(F)c3)c(=O)oc12,i
CCCCNC(=O)c1ccc2c(c1)n(Cc1ccc(F)cc1)c(=O)c1ccnn12,22.4µM*
COc1cc(C)ccc1S(=O)(=O)NCC1CNCCOC1 (centres undefined),i
SMILES,KDM5B inhibitor
C=CCN(C(=O)CC1COc2ccc(C(=O)N(C)C)cc2N1C)C(C)C (centres undefined),i
COc1cccc(CN2CCc3nc(C(=O)Nc4cccnc4)oc3CC2)c1,i
O=C(Nc1cccnc1)c1cnc2c(c1)N(Cc1ccccc1)CCC2,35.5µM*
COc1nc2cc(C)c(C)cc2nc1C(=O)Nc1cc(C)cc(C)c1,i
OCC1(CC2CC2)CCCN(Cc2ccc(C(F)(F)F)nc2)C1 (centres undefined),i
COc1ccc(C(=O)N[C@@H]2CN(c3ncccn3)C[C@H]2CN(C)C)c(OC)c1,25.1µM*
CN1C(=O)CCCCC1C(=O)NC1CCCC1 (centres undefined),i
O=C(c1ccc2nc(-c3ccccc3)cn2c1)N1CCOC(C(F)(F)F)C1 (centres undefined),31.6µM*
Cc1cc(F)ccc1NC(=O)c1cnc2c(c1)N(C(=O)CCc1ccccc1)CCC2,i
Cc1cc(C(=O)Nc2ccccc2C(C)C)c2ccccc2n1,i
NC(=O)c1cccc(CN2CCC3(CC2)Cc2ccccc2N(C(=O)c2ccc(Cl)cc2)C3)c1,i
CCOc1ccc(Oc2ccc(NC(=O)Cn3ncc4ccccc4c3=O)cc2)cc1,i
CNC(=O)c1cc2cc(-c3c(C)noc3C)nc(-c3cccc(OC)c3OC)c2o1,i
O=C1CC(c2ccccc2)N(C(=O)CNC(=O)Cn2c(=O)oc3ccccc32)CCCCCCN1 (centres undefined),i
N#Cc1cccc(-c2cn3c(n2)N(C(=O)c2cccc(F)c2)CCC3)c1,22.4µM*
CCOCCCNC(=O)c1cc2cc(C)ccc2nc1C,i
CCCCCn1c(NCCO)nc2c1c(=O)[nH]c(=O)n2C,i
CSc1ccccc1NC(=O)c1c(F)cccc1F,i
CNc1nc(SCC(=O)Nc2cc(C)on2)nc2ccccc12,i
Cn1cc(C(C(=O)O)N2CCN(C=O)CC2)c2cc(C(=O)O)ccc21 (centres undefined),i
O=C(NCc1ccc(F)cc1)c1nc(-c2cccnc2)c2cnccn12,i
Cc1ccc(C(=O)N2CCCn3cc(-c4cccc(C#N)c4)nc32)cn1,28.2µM*
CCCOCCNC(=O)c1c(C)noc1-c1ccc2c(c1)OCO2,28.2µM*

# Bioassay records (PubChem)
